Rows were chosen to be rich in hits. Some 11% of all compounds tested hit in one or more screens of this group.
ALDH1A1 inh = qHTS Assay for Inhibitors of Aldehyde Dehydrogenase 1 (ALDH1A1); Aldehyde dehydrogenase 1A1 (Homo sapiens), P00352; Purified ALDH1A1, NADH fluorescence, propionaldehyde substrate; Potency, µM (highest dose often 75.3 µM), for the others: at the highest dose activity, negative = inhibition, most hits filed as inhibitors; 7.3% of 220,000 active; active means well fitted inhibition curve with a large enough effect, not every such curve was filed as active; inconclusive means small, poorly fitted or top-dose-only effect, or another doubt; inactive means no such curve, though single readings can be large or run the other way;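 further: potency means the concentration at half of the fitted maximal effect; plate controls were no enzyme wells and a reference inhibitor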
IMPase Li inh = qHTS Assay for Identifying the Cell-Membrane Permeable IMPase Inhibitors: Potentiation with Lithium; CHO-M1 cells, IP1 TR-FRET (IP-One), carbachol + lithium; Potency, µM (doses to about 59.4 µM), inactives show top-dose activity, negative = IMPase inhibition, actives largely listed as inhibitors; 0.35% of 210,000 active; AID 1457, 2008;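 further: IP1 builds up when IMPase is blocked and the TR-FRET signal falls; potency means the concentration at half of the fitted maximal effect; plate controls were basal vehicle for no effect and high inhibitor control for full effect; nearly all actives have a fitted effect of over 50% in size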
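Steps: plate 2000 CHO-M1 cells per well and culture 16–30 h; add compound and lithium; incubate 30 min, 37C; add d2-IP1 tracer and Eu cryptate anti-IP1 antibody in lysis buffer; read after 10 min at room temperature.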
IMPase cell inh = qHTS Assay for Identifying the Cell-Membrane Permeable IMPase Inhibitors; inhibition (IP1 accumulation), % at 46.1 µM; AID 901, 2007; Inositol monophosphatase 1 (Rattus norvegicus), P97697; 120,000 tested, under 10 active; CHO-M1 cells, IP1 accumulation, HTRF TR-FRET ratio; active means well fitted curve in the direction sought with a large enough effect in the signal ratio, not every such curve was filed as active; inconclusive means small, poorly fitted or top-dose-only effect, or a change in a side signal; inactive means no such curve, though single readings can be large or run the other way; the % refers to the signal ratio;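 further: cells stimulated with carbachol in lithium chloride buffer; plate controls were DMSO basal wells for no effect and reference inhibitor wells for full effect; higher means more IMPase inhibition seen as more IP1 and lower FRET ratio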
Target sequence (P97697 whole entry, looked up): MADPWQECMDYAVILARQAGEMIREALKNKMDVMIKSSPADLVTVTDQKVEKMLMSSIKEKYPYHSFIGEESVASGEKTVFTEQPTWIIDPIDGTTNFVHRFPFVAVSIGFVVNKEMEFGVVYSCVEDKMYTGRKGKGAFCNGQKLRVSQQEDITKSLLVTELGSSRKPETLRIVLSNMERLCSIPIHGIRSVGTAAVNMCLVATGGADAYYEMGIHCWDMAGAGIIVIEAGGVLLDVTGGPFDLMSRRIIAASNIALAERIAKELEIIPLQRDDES
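CHO-M1, 2000 cells/well, cultured 16–30 h; cpd up to 46 uM; carbachol (50 uM solution, stimulation buffer w/ 50 mM LiCl, pH 7.4), 30 min 37C; IP-One TR-FRET, 10 min RT; Ex 320/Em 665, 620; Hill-fit AC50.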
HPGD block = qHTS Assay for Inhibitors of HPGD (15-Hydroxyprostaglandin Dehydrogenase); 15-hydroxyprostaglandin dehydrogenase [NAD(+)] (Homo sapiens), P15428; 4.3% of 150,000 active; Potency, µM, without a hit: top-dose activity change, negative = inhibition, most hits filed as inhibitors; purified HPGD, NADH fluorescence kinetic, PGE2 substrate; AID 894, 2007; active means well fitted inhibition curve with a large enough effect, not every such curve was filed as active; inconclusive means small, poorly fitted or top-dose-only effect, or another doubt; inactive means no such curve, though single readings can be large or run the other way; further: potency means the concentration at half of the fitted maximal effect
Target sequence (P15428 whole entry, looked up): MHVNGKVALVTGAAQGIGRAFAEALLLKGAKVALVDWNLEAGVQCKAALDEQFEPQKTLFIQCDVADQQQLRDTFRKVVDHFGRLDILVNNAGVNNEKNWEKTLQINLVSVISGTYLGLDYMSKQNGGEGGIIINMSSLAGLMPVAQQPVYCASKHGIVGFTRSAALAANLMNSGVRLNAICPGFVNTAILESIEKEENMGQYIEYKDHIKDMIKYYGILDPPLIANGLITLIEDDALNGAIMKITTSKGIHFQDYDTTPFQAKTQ
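NADH formation kinetics: reaction with 30 uM PGE2 and 1 mM NAD+ (final), 20 nM enzyme, Tris-HCl pH 8 with Tween 20, after 15 min compound preincubation at room temperature. Fluorescence change, last versus first of five reads.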
PNC inhibitor = High Content Assay for Compounds that inhibit the Assembly of the Perinucleolar Compartment; PC3M PTB-GFP, PNC prevalence imaging, 16 h; stronger effect = lower value; activity change (PNC), negative = inhibition, % at 10 µM; 3.1% of 140,000 active;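 active means readout at or below -70, meaning at least 70% loss of cells showing the perinucleolar compartment, a nuclear body marking cancer cells; inconclusive means readout between -30 and a set limit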;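 further: plate controls were DMSO wells for no effect and camptothecin positive control wells for full effect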
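Read-out is percentage of cells bearing a perinucleolar compartment, from automated 20x imaging of fixed, Hoechst-stained PC3M PTB-GFP cells. Cells were seeded 4 h, then exposed 16 h to compound (23 nl of library stock) in duplicate plates.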
12-hLO inh = qHTS Assay for Inhibitors of 12-hLO (12-human lipoxygenase). AID 1452, 2008. 0.12% of 150,000 active. Potency, µM (series often up to 57.1 µM), without a hit: at the top dose activity change, negative = inhibition, hits mostly inhibitors. purified 12-hLO, xylenol orange hydroperoxide absorbance; further: potency means the concentration at half of the fitted maximal effect; nearly all actives have a fitted effect of over 55% in size
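Hydroperoxide output read as Fe(III)-xylenol orange absorbance, 573-to-405 nm ratio, after 30 min reaction with 40 uM arachidonic acid. Enzyme: 150 nM purified human 12hLO, 15 min compound preincubation; 25 mM Hepes pH 7.0, room temperature.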
The depositor's hits bear a star; u = inconclusive; x = no result shown; [ ] = another dose, or the depositor's remark. Unless noted, the call rests on the fitted dose curve; in most records, active means well fitted curve in the direction sought with a large enough effect; inconclusive means small, poorly fitted or top-dose-only effect, or another doubt; inactive means no such curve, though single readings can be large; an effect the other way counts as inactive or inconclusive. Unless noted, on the % scale 0 is the no-effect control and ±100 the full control effect.

SMILES	ALDH1A1 inh	IMPase Li inh	IMPase cell inh	HPGD block	PNC inhibitor	12-hLO inh
CCN1C(=O)[C@@H]2[C@H]3C(=CC[C@H]2C1=O)C(=O)[C@H]1OC1[C@H]3O (stereo partly specified)	-4%[13.5 µM]	x	x	x	x	x
O=C(Nc1cccc(-c2nc3cccnc3s2)c1)C1c2ccccc2Oc2ccccc21	u	u	x	u	-119*	3%
CCOC(=O)/C=C/C(=O)Nc1ccc(Oc2ccccc2)cc1	25µM*	15%	x	x	x	x
CCOC(=O)c1c(NC(=O)CCCOc2ccc(Cl)cc2)sc2c1CCC2	x	x	-7	x	x	x
Cc1ccccc1-n1c(SCc2c(C)noc2C)nnc1-c1ccncc1	u	43%[38.3 µM]	10	-12%	-83*	3%
COc1ccc(-c2nc(C)sc2C)cc1	u	3%	x	28µM*	15	-4%
CCN(CC)CCCCn1c(-c2ccccc2)nc2c(NCc3ccccc3)nc(C)nc21	u	10%	x	u	x	-2%
COc1ccc(-c2nc3cnc(Oc4ccccc4)nc3n(CCC#N)c2=O)cc1	10%	10µM*	x	x	x	x
CCc1cc2c(=O)n(CCC(C)C)c(=S)[nH]c2s1	16µM*	0%	x	x	x	x
C/C=C/c1ccc(OCCn2cncn2)c(OC)c1	25µM*	0%	-2	-5%	u	-14%
Cc1ccc(S(=O)(=O)/C(C#N)=C/c2c(N3CCC(C(N)=O)CC3)nc3c(C)cccn3c2=O)cc1	u	10%[38.3 µM]	9	3.5µM*	-14	u
CC1(C)Cc2nc3sc4c(SCC(=O)NCc5ccccc5)ncnc4c3cc2CO1	7.9µM*	u	4	-25%	-112*	-2%
CCN(CC)C(=S)NC(=O)Cc1ccccc1	5%	3%	x	x	x	x
Cc1cc(S(=O)(=O)N2CCN(c3ncccn3)CC2)ccc1-n1cnnn1	8%	-10%	-14	-11%	-25	-3%
O=C(CCc1nc(-c2ccccc2F)no1)NCCc1ccccc1Cl	u	3%[38.3 µM]	-9	-6%	-26	-14%
COc1ccc(Nc2oc(COc3ccc(C)cc3)nc2C#N)cc1	u	20%	7	25µM*	-100*	-23%
CCOc1ccc(-n2c(N)c(C(=O)NCc3ccco3)sc2=S)cc1	22µM*	10%[38.3 µM]	11	32µM*	-86*	-20%
CCCCC[C@H](O)/C=C/[C@@H]1[C@H](C/C=C\CCCC(=O)O)[C@@H](O)C[C@H]1O	3%	-11%	x	-8%	x	1%
Cc1cc(NC(=O)c2ccccc2)n(-c2ccccc2)n1	2%	8%	x	x	x	x
CCNC(=O)Nc1nc2ccccc2s1	12%	-4%	x	x	x	x
Cc1ccc(/C=N/n2c(COc3ccccc3)n[nH]c2=S)s1	u	9%[38.3 µM]	7	2.2µM*	61	2%
Oc1ccc(-c2csc(Nc3ncccn3)n2)c(O)c1	21%	7%	x	x	x	x
COc1ccccc1CNC(=O)CC(C)C	2%	-7%[38.3 µM]	3	25µM*	-7	4%
O=C(O)C1=CC(O)[C@@H](O)C(O)C1 (stereo partly specified)	20%	3%	x	-6%	x	-4%
NCCC[C@@H](CC(=O)N[C@@H]1CCCC[C@H]1C(=O)N[C@H](CC(=O)N[C@@H](CCC(=O)O)CC(=O)O)Cc1ccccc1)NC(=O)C[C@H](CO)NC(=O)[C@@H]1CCCC[C@H]1N	-9%	-1%	x	-1%	x	2%
COc1ccc(C(=O)OCC(=O)c2cc(OC)ccc2OC)c(OC)c1	-10%	-1%[38.3 µM]	-3	-12%	7	-7%
COC(=O)c1ccc(COc2ccc(C=O)cc2OC)o1	u	6%	x	x	x	x

Screening results as filed in PubChem BioAssay.
